mut p53 react – mutant p53 pathway reactivation; SW480 PUMA-promoter luciferase; activation, % at 9.98 µM; 28,000 compounds, 1.5% hits; AID 624151; in the data active = activation above about 52%
ID4 binder – ID4 (human) binding. 31,000 compounds, 1.2% hits. calls only. P47928. small molecule microarray, Flag-ID4 binding, fluorescence F/B. AID 624137; call rule not given here;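 also: a binder raises fluorescence above local background on the spot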
Target sequence (P47928 whole entry, looked up): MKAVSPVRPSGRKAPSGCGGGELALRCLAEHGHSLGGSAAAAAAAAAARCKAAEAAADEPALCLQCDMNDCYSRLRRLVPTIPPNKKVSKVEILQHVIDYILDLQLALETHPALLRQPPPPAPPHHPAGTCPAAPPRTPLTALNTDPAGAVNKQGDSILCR
* marks the source's active call; other numbers are inactive results; i = inactive; . = not tested or not shown; + = active, no number. A selection: hits, their analogues and other compounds. The true share with any hit is near 2.2%.

SMILES	mut p53 react	ID4 binder
CNC[C@H]1Oc2ccc(NS(=O)(=O)c3ccccc3)cc2CC(=O)N([C@@H](C)CO)C[C@@H]1C	2	i
C[C@@H]1CN([C@H](C)CO)C(=O)c2cc(-c3ccncc3)cnc2O[C@H]1CN(C)C(=O)NC1CCCC1	5	+
CC1(C)CC(=O)c2c(O)cc(OCC(=O)c3ccc(-c4ccccc4)cc3)cc2O1	-19	i
C[C@@H]1CCCCO[C@H](CN(C)C(=O)c2ccccc2)[C@@H](C)CN([C@@H](C)CO)C(=O)c2cc(NS(C)(=O)=O)ccc2O1	-9	i
C[C@@H]1CN([C@H](C)CO)C(=O)c2cc(-c3cccc(F)c3)cnc2O[C@@H]1CN(C)C(=O)Nc1cc(F)ccc1F	18	i
CSc1cccc(NC(=O)CSc2nnc(-c3ccc(Br)cc3)o2)c1	48	i
O=C(O)c1cn(C2CC2)c2cc(N3CCNCC3)c(F)cc2c1=O	.	i
C[C@H](CO)N1C[C@H](C)[C@@H](CN(C)Cc2ccc(C(=O)O)cc2)Oc2ccc(NC(=O)CCCN(C)C)cc2C1=O	-1	i
O=C(C[C@H]1C=C[C@H](NC(=O)CCN2CCCCC2)[C@H](CO)O1)NCc1ccc(Cl)c(Cl)c1	.	i
C[C@H]1CN([C@@H](C)CO)C(=O)CCCn2cc(nn2)CO[C@H]1CN(C)C(=O)CCC(F)(F)F	6	i
COc1ccc(OC)c(NC(=O)c2ccc(CSc3nnc(C)s3)cc2)c1	62*	i
CC(C)NC(=O)N(C)C[C@H]1OCc2cn(nn2)CCCC(=O)N([C@H](C)CO)C[C@@H]1C	3	i
COC(=O)c1ccc(NC(=O)CN(c2cc(C(F)(F)F)ccc2Cl)S(C)(=O)=O)cc1	7	i
CCC/C=C/C=C/C1C[C@@H](O)[C@@H](O)C(=O)[C@H]1CO (stereo not given in full)	.	i
C[C@@H]1CN([C@@H](C)CO)C(=O)c2cccc(NC(=O)NC3CCCCC3)c2O[C@H]1CN(C)Cc1ccc2c(c1)OCO2	-17	i
COc1ccc(-c2cc(=O)c3ccc(OC)cc3o2)cc1	66*	.
O=C(CSc1nnc(-c2ccccc2)o1)Nc1cccc(F)c1	78*	i
CN(C)C(=O)C[C@H]1C[C@H]2c3cc(NC(=O)CC4CC4)ccc3O[C@H]2[C@H](CO)O1	.	i
Cc1ccc(NC(=O)COc2ccc(CO)cc2Cl)cc1	6	i
Cc1ccc(-c2nnc3c4ccccc4c(C)nn23)cc1S(=O)(=O)N(C)CCO	56*	i
CN(C)CCCCCCNC(=O)[C@@H]1C[C@@H]2C(=O)N3CCC[C@H]3C(=O)N2[C@@H]1c1ccc(O)cc1	.	+
CN1CCN(S(=O)(=O)c2ccc(Sc3nc4ccccc4[nH]3)c3nsnc23)CC1	-5	+
Cc1ccc(S(=O)(=O)Nc2c(C)[nH]c(=O)[nH]c2=O)cc1C	10	+
CCCn1c(NCc2cccc(OC)c2O)nc2ccccc21	21	i
COc1ccc(OC)c(NC(=O)CNC(=O)c2ccc(C(C)(C)C)cc2)c1	7	i
SMILES	mut p53 react	ID4 binder
CCc1cc2c(SCC(N)=O)ncnc2s1	-15	i
CO/N=[N+](\[O-])N1CCCC(C(N)=O)C1 (stereo not given)	.	i
C[C@@H]1CN([C@H](C)CO)C(=O)c2cccc(NC(=O)NC3CCCCC3)c2O[C@H]1CN(C)C(=O)Nc1ccc(C(F)(F)F)cc1	2	i
COC(=O)c1ccccc1NC(=O)CSc1nnc(-c2ccc(Cl)cc2)o1	20	i
C[C@@H]1CCCCO[C@H](CN(C)C(=O)Nc2ccccc2)[C@H](C)CN([C@@H](C)CO)C(=O)c2cc(NC(=O)CCCN(C)C)ccc2O1	6	i
CC(C)C(=O)Nc1nc(OC(=O)N(c2ccccc2)c2ccccc2)c2[nH]cnc2n1	-8	i
Cc1ccc2nc(-c3cccc(NC(=O)COc4ccc([N+](=O)[O-])cc4)c3)oc2c1	72*	i
C[C@@H]1CCCCO[C@@H](CN(C)C(=O)CCCN(C)C)[C@@H](C)CN([C@H](C)CO)C(=O)c2cc(NS(=O)(=O)c3ccccc3)ccc2O1	3	+
CCCCC/C=C\C/C=C\CCCCCCCC(=O)NCC(=O)O	.	+
Cc1ccc(-c2nnc(N3CCN(C(=O)CSc4nc5ccccc5o4)CC3)c3ccccc23)cc1	-18	i
C[C@H](CO)N1C[C@H](C)[C@H](CN(C)S(=O)(=O)c2cccs2)Oc2ccc(NS(C)(=O)=O)cc2CC1=O	0	i
Cc1[nH]c(=O)[nH]c(=O)c1NS(=O)(=O)c1ccc2c(c1)CCCC2	0	i
COCCNC(=O)c1ccccc1-c1nc(-c2ccc(Cl)cc2)no1	59*	i
COc1ccccc1C1=NOC(Cn2c(NCc3ccccc3)nc3c2c(=O)n(C)c(=O)n3C)C1 (stereo not given)	5	+
CCCCCCCC/C=C\C/C=C\C/C=C\CCCC(=O)O	.	i
COc1ccc2c(c1)C(C)CC(C)(C)N2C(=O)CSc1nnc(C)s1 (stereo not given)	2	i
COc1ccc(OC)c(NC(=O)COc2ccc3c(C)cc(=O)oc3c2)c1	-7	i
C[C@H]1CN([C@@H](C)CO)C(=O)c2cc(-c3cccnc3)cnc2O[C@@H]1CN(C)C(=O)C1CCOCC1	5	.
O=C(O)CN(c1ccccc1)S(=O)(=O)c1ccc(Cl)c(Cl)c1	3	i

Assay outcomes: PubChem BioAssay, Broad Institute
